Paper PMC11995724, “Antibiotic target discovery by integrated phenotypic and activity-based profiling of electrophilic fragments” (Cell chemical biology, 2025)
Out of some 3,200 compounds screened, about 75 (2%) showed an effect of 50% or more. The list comes from a sample in which strong results are over-represented; it also holds similar structures and randomly drawn compounds.

The compounds below were run on T1, S. aureus MSSA476. Conditions: relative growth, OD600, TSB; 25 µM; inhibitor.
T1 construct: MSSA476
Set-up: species or system S. aureus MSSA476 (TSB) or V. cholerae SAD30 (LB); 384-well bacterial growth screen at 25 uM, OD600 relative to DMSO control

Row | SMILES | % of control remaining [%]
1 | O=C(CCl)N1c2ccccc2Sc2ccc(Cl)cc21 [4-N07, 2-chloro-1-(2-chloro-10H-phenothiazin-10-yl)ethan-1-one] | 3.049
2 | C=CC(=O)N(C)c1ccccc1C(=O)NC [2-O18, N-methyl-2-(N-methylprop-2-enamido)benzamide] | 115.231
3 | NC(=O)CCc1ccc(C(=O)CCl)cc1 [10-I03, 3-[4-(2-chloroacetyl)phenyl]propanamide] | 108.125
4 | O=C(CCl)c1ccc2[nH]c(=O)[nH]c2c1 [10-I14, 5-(2-chloroacetyl)-2,3-dihydro-1H-1,3-benzodiazol-2-one] | 100.313
5 | Cc1ccc(C=C(C#N)C(=O)Nc2ccccc2Cl)s1 [9-C22, N-(2-chlorophenyl)-2-cyano-3-(5-methylthiophen-2-yl)prop-2-enamide] | 83.2959
6 | C=CC(=O)N1CCC(c2ncc(C(=O)O)o2)CC1 [2-G19, 2-[1-(prop-2-enoyl)piperidin-4-yl]-1,3-oxazole-5-carboxylic acid] | 116.275
7 | O=C(CCl)N1N=C(c2cccs2)CC1c1cccc(O)c1 (stereo not drawn) [6-L04, 2-chloro-1-[5-(3-hydroxyphenyl)-3-(thiophen-2-yl)-4,5-dihydro-1H-pyrazol-1-yl]ethan-1-one] | 3.7561
8 | CC(NC(=O)CCl)C(=O)Nc1ccc(Cl)cc1 (stereo not drawn) [5-G11, 2-(2-chloroacetamido)-N-(4-chlorophenyl)propanamide] | 83.4244
9 | CC(=O)NCCc1ccc(C(=O)CCl)s1 [10-P03, N-{2-[5-(2-chloroacetyl)thiophen-2-yl]ethyl}acetamide] | 143.125
10 | O=C(CCl)NCC(=O)Nc1nccs1 [5-G22, 2-chloro-N-{[(1,3-thiazol-2-yl)carbamoyl]methyl}acetamide] | 86.3388
11 | Cc1cccc(CC(=O)CCl)c1 [10-I19, 1-chloro-3-(3-methylphenyl)propan-2-one] | 130.938
12 | CC(C)C(=O)Nc1ccc(C(=O)CCl)cc1 [10-D04, N-[4-(2-chloroacetyl)phenyl]-2-methylpropanamide] | 4.6875
13 | Cc1cc(C(=O)CCl)c(C)n1-c1cc(Cl)cc(Cl)c1 [10-I04, 2-chloro-1-[1-(3,5-dichlorophenyl)-2,5-dimethyl-1H-pyrrol-3-yl]ethan-1-one] | 0
14 | C=CC(=O)N(C)CC(=O)Nc1ccc(N2C[C@@H](C)O[C@@H](C)C2)cc1 [3-H08, N-[({4-[(2R,6S)-2,6-dimethylmorpholin-4-yl]phenyl}carbamoyl)methyl]-N-methylprop-2-enamide] | 117.719
15 | CC(Cl)C(=O)N1CCCN(C(=O)c2cc(Cl)cn2C)CC1 (stereo not drawn) [7-N07, 2-chloro-1-[4-(4-chloro-1-methyl-1H-pyrrole-2-carbonyl)-1,4-diazepan-1-yl]propan-1-one] | 91.6797
16 | O=C(CCl)c1ccc2c(c1)-c1ccccc1C2 [10-H17, 2-chloro-1-(9H-fluoren-3-yl)ethan-1-one] | 1.875
17 | Cc1cc(C(=O)CCl)c(C)n1-c1ccc(C(C)C)cc1 [10-J12, 2-chloro-1-{2,5-dimethyl-1-[4-(propan-2-yl)phenyl]-1H-pyrrol-3-yl}ethan-1-one] | 5.3125
18 | Cc1ccccc1NC(=O)C(C#N)=Cc1ccc2c(c1)OCCO2 [8-J03, 2-cyano-3-(2,3-dihydro-1,4-benzodioxin-6-yl)-N-(2-methylphenyl)prop-2-enamide] | 129.461
19 | CC(Cl)C(=O)N1CCn2c(nn(CC(=O)N(C)C)c2=O)C1 (stereo not drawn) [7-K17, 2-[7-(2-chloropropanoyl)-3-oxo-2H,3H,5H,6H,7H,8H-[1,2,4]triazolo[4,3-a]pyrazin-2-yl]-N,N-dimethylacetamide] | 89.4819
20 | O=C(CCl)N1N=C(c2cccc(F)c2)CC1c1cccs1 (stereo not drawn) [4-E22, 2-chloro-1-[3-(3-fluorophenyl)-5-(thiophen-2-yl)-4,5-dihydro-1H-pyrazol-1-yl]ethan-1-one] | 121.582
21 | Cc1nn(-c2ccccc2)c(C)c1CN(C)C(=O)CCl [7-B03, 2-chloro-N-[(3,5-dimethyl-1-phenyl-1H-pyrazol-4-yl)methyl]-N-methylacetamide] | 93.5636
22 | CC(=O)NCCc1cc(C(=O)CCl)ccc1F [10-O05, N-{2-[5-(2-chloroacetyl)-2-fluorophenyl]ethyl}acetamide] | 128.438
23 | C=CC(=O)NC1CCCN(C(=O)CCC(F)(F)F)C1 (stereo not drawn) [1-B03, N-[1-(4,4,4-trifluorobutanoyl)piperidin-3-yl]prop-2-enamide] | 102.681
24 | O=C(O)c1coc(C(=O)CCl)c1 [10-B07, 5-(2-chloroacetyl)furan-3-carboxylic acid] | 79.6875

Row | SMILES | % of control remaining [%]
25 | CC(C)CNC(=O)c1ccccc1NC(=O)CCl [4-E04, 2-(2-chloroacetamido)-N-(2-methylpropyl)benzamide] | 88.4231
26 | Cc1cc(NC(=O)CCl)c([N+](=O)[O-])cc1C [4-F21, 2-chloro-N-(4,5-dimethyl-2-nitrophenyl)acetamide] | 87.2797
27 | O=C1CCc2cc(C(=O)CCl)c(F)cc2N1 [10-O20, 6-(2-chloroacetyl)-7-fluoro-1,2,3,4-tetrahydroquinolin-2-one] | 3.75
28 | C=CCNC(=O)C(C#N)=Cc1sccc1C [9-P07, 2-cyano-3-(3-methylthiophen-2-yl)-N-(prop-2-en-1-yl)prop-2-enamide] | 115.955
29 | O=C1CCc2cc(C(=O)CCl)ccc2N1 [10-M03, 6-(2-chloroacetyl)-1,2,3,4-tetrahydroquinolin-2-one] | 83.125
30 | C=CC(=O)Nc1cc(NC(=O)C2(OC)CCOC2)ccc1F (stereo not drawn) [3-D05, N-[4-fluoro-3-(prop-2-enamido)phenyl]-3-methoxyoxolane-3-carboxamide] | 96.8219
31 | Cc1ccc(-n2c(C)cc(C(=O)CCl)c2C)cc1C [10-B14, 2-chloro-1-[1-(3,4-dimethylphenyl)-2,5-dimethyl-1H-pyrrol-3-yl]ethan-1-one] | 1.25
32 | C=CC(=O)N(CC)CC(=O)N1CCCC(F)(F)C1 [2-G14, N-[2-(3,3-difluoropiperidin-1-yl)-2-oxoethyl]-N-ethylprop-2-enamide] | 112.446
33 | CCOc1ccccc1NC(=O)C(C#N)=Cc1c(F)cccc1F [8-G21, 2-cyano-3-(2,6-difluorophenyl)-N-(2-ethoxyphenyl)prop-2-enamide] | 69.3776
34 | Cc1cc(C=C(C#N)C(=O)Nc2ccccc2)c(C)n1C1CC1 [8-E14, 2-cyano-3-(1-cyclopropyl-2,5-dimethyl-1H-pyrrol-3-yl)-N-phenylprop-2-enamide] | 129.793
35 | O=C(CCl)NC(Cc1cccc(O)c1)c1ccccc1 (stereo not drawn) [7-N20, 2-chloro-N-[2-(3-hydroxyphenyl)-1-phenylethyl]acetamide] | 100.157
36 | Cc1cc(C(=O)CCl)c(C)n1-c1ccccn1 [10-C16, 2-chloro-1-[2,5-dimethyl-1-(pyridin-2-yl)-1H-pyrrol-3-yl]ethan-1-one] | 117.5
37 | Cc1cc(C)cc(-c2cc(NC(=O)CCl)n(-c3ccccc3)n2)c1 [4-K04, 2-chloro-N-[3-(3,5-dimethylphenyl)-1-phenyl-1H-pyrazol-5-yl]acetamide] | 80.4192
38 | N#CC(=Cc1ccc([N+](=O)[O-])c(Cl)c1)C(=O)NC1CCCCC1 [8-B08, 3-(3-chloro-4-nitrophenyl)-2-cyano-N-cyclohexylprop-2-enamide] | 29.8755
39 | O=C(CCl)Nc1cccc(NC(=O)c2ccccc2)c1 [6-A03, N-[3-(2-chloroacetamido)phenyl]benzamide] | 76.1463
40 | N#CC(=Cc1cccc(Cl)c1Cl)C(=O)NCCc1ccccc1 [8-J06, 2-cyano-3-(2,3-dichlorophenyl)-N-(2-phenylethyl)prop-2-enamide] | 0.6639
41 | COc1ccc(C2=NN(C(=O)CCl)C(c3cccc(F)c3)C2)cc1 (stereo not drawn) [6-P04, 2-chloro-1-[5-(3-fluorophenyl)-3-(4-methoxyphenyl)-4,5-dihydro-1H-pyrazol-1-yl]ethan-1-one] | 145.463
42 | C=CC(=O)NCc1ccc(C(=O)N2CCCOC(C)(C)C2)cc1 [3-N06, N-{[4-(2,2-dimethyl-1,4-oxazepane-4-carbonyl)phenyl]methyl}prop-2-enamide] | 118.764
43 | CCOc1ccc(C(=O)CCl)cc1 [10-F12, 2-chloro-1-(4-ethoxyphenyl)ethan-1-one] | 0.3125
44 | Cc1cc(C(=O)CCl)c(C)n1-c1cccc([N+](=O)[O-])c1 [10-B16, 2-chloro-1-[2,5-dimethyl-1-(3-nitrophenyl)-1H-pyrrol-3-yl]ethan-1-one] | 136.563
45 | CCC(=O)N1CCc2cc(C(=O)CCl)ccc21 [10-C22, 1-[5-(2-chloroacetyl)-2,3-dihydro-1H-indol-1-yl]propan-1-one] | 125.938
46 | N#CC(=Cc1ccccc1)C(=O)NC1CCCCCCC1 [8-G17, 2-cyano-N-cyclooctyl-3-phenylprop-2-enamide] | 98.9212
47 | CC(Cl)C(=O)Nc1ccc(S(N)(=O)=O)cc1 (stereo not drawn) [6-B06, 2-chloro-N-(4-sulfamoylphenyl)propanamide] | 82.2927
48 | COc1cc(NC(=O)C(C)Cl)cc(OC)c1 (stereo not drawn) [4-I04, 2-chloro-N-(3,5-dimethoxyphenyl)propanamide] | 105.574
